Results reported in ChEMBL document CHEMBL1157539, “Thousands of chemical starting points for antimalarial lead identification” (Nature, 2010).

What was measured:
[1] = system: Plasmodium falciparum; test: GSK_TCMDC: Inhibition of Plasmodium falciparum 3D7 in whole red blood cells, using parasite LDH activity as an index of growth. Test compounds present at 2uM; type: functional
[2] = system: Plasmodium falciparum; test: GSK_TCMDC: Inhibition of Plasmodium falciparum Dd2 in whole red blood cells, using parasite LDH activity as an index of growth. Test compounds present at 2uM; type: functional

SMILES	Inhibition [1] [%]	Inhibition [2] [%]
CCOc1cc(OCC)c2ccccc2c1CNCCCCCCNCc1c(OCC)cc(OCC)c2ccccc12.CS(=O)(=O)O	100	89
Cc1nc(C)c(-c2ccc(Oc3ccc(Cl)cc3)c(Cl)c2)c(O)c1Br	97	96
CCCCNCCOc1ccc(-c2nc(-c3ccccc3)c(-c3ccccc3)[nH]2)cc1	100	34
CCN(CC)CCCC(C)Nc1ccnc2cc(C#N)ccc12 (stereo unspecified)	100	80
Cl.Nc1ccncc1C(=O)NCCCCN1CCN(c2nsc3ccccc23)CC1	100	9
CCCc1cc2c3c(N)nc(N)nc3ccc2n1CC	96	6
COc1cc2c(cc1OC)C(C)(C)CN1Cc3c(c(CO)c(OC)c(OC)c3OC)CC21.Cl (stereo unspecified)	95	9
CCCCCCCN(Cc1ccc(OC(C)(C)C(=O)OCC)cc1)C(=O)Nc1ccc(Cl)cc1OCC	95	89
CCCOc1ccc(CNCCCCCCNCc2ccc(OCCC)c3ccccc23)c2ccccc12.CS(=O)(=O)O	100	96
CCN(CC)c1ccc2nc(N)nc(N)c2c1.Cl	93	0
CC(C)Cn1cc2c(ccc3nc(N)nc(N)c32)n1	97	2
Cc1nc2ccc(S(=O)(=O)Nc3ccc(C(=O)N[C@@H](CCC(=O)O)C(=O)O)cc3)cc2c(=O)[nH]1	94	2
Cl.N=C(N)c1ccc2[nH]c(-c3cc4cc(C(=N)N)ccc4o3)cc2c1	94	87
